In PubChem BioAssay (NCI):
The panel holds about 79,000 compounds, 15% with a hit somewhere; the sample as a whole holds those more often. Active and inactive are the calls of the source. Cut-off read from the data, not from the text of the source: active = growth inhibition above about 70%; inactive = the rest.

Columns and labels:
[1] = NCI Yeast Anticancer Drug Screen. Data for the rad50 strain (AID 155);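 note: 0% = growth of vehicle-only cultures of the same strain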; details: S. cerevisiae rad50 strain growth inhibition, hits give high values
In short: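 Cells are treated with compound, grown, and their growth is then scored against vehicle-only cultures of the same repair-deficient yeast strain.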

[2] = NCI Yeast Anticancer Drug Screen. Data for the mec2-1 strain (AID 157); details: S. cerevisiae mec2-1 strain, hits give high values
In short: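 Readout is yeast growth inhibition, normalised to vehicle-treated controls, in the mec2-1 strain exposed to compound.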

[3] = NCI Yeast Anticancer Drug Screen. Data for the sgs1 mgt1 strain (AID 161);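 note: 0% = growth of cultures given vehicle only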; details: S. cerevisiae sgs1 mgt1 strain, hits give high values
In short: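 This yeast growth screen uses a strain with defined DNA-repair lesions; compound-treated growth is compared with vehicle-treated growth.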

[4] = NCI Yeast Anticancer Drug Screen. Data for the cln2 rad14 strain (AID 165);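 note: 0% = growth equal to vehicle treated cultures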; details: S. cerevisiae cln2 rad14 strain, hits give high values
In short: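 Relative to vehicle controls, growth inhibition of compound-treated cln2 rad14 yeast was recorded.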

[5] = NCI Yeast Anticancer Drug Screen. Data for the bub3 strain (AID 167); details: S. cerevisiae bub3 mutant strain, hits give high values
In short: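 Part of a panel of yeast mutants defective in DNA damage repair or cell cycle regulation. Each strain is grown with compound, and inhibition is calculated relative to solvent-treated cultures.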

[6] = NCI Yeast Anticancer Drug Screen. Data for the mlh1 rad18 strain (AID 175); details: S. cerevisiae mlh1 rad18 strain growth inhibition, hits give high values
In short: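 Test agents were incubated with a yeast strain of defined genotype (DNA damage repair defect). Inhibition of growth was derived by comparison with vehicle-exposed cultures.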

[7] = at 5.0 µM (retest, dose inferred, filed as 0.5)
[8] = at 50.0 µM (retest, dose inferred, filed as 5.0)

Measured: growth inhibition

COc1ccc(C2C(C#N)(C#N)C2(C#N)C#N)cc1
active: [1]; [8] 98% | [2]; [8] 99% | [2]; at 50.0 µM 96.5% | [3]; [8] 98% | [3]; at 50.0 µM 98.3% | [4]; [8] 99% | [4]; at 50.0 µM 88% | [5]; [8] 98% | [5]; at 50.0 µM 94.8% | [6]; [8] 99% | [6]; at 50.0 µM 92.7%
inactive: [1]; [7] 16% | [1]; at 50.0 µM 63.5% | [2]; [7] 19% | [3]; [7] 21% | [4]; [7] 2% | [5]; [7] 6% | [6]; [7] 22%

C=CCOc1ccc(-c2ccccc2)cc1C(=O)NC
inactive: [1]; [7] -9% | [1]; [8] -5% | [1]; at 50.0 µM 1.25% | [2]; [7] 2% | [2]; [8] -6% | [2]; at 50.0 µM 6.3% | [3]; [7] -2% | [3]; [8] 20% | [3]; at 50.0 µM 5.1% | [4]; [7] -42% | [4]; [8] -5% | [4]; at 50.0 µM 8.95% | [5]; [7] -3% | [5]; [8] 8% | [5]; at 50.0 µM 42.9% | [6]; [7] -3% | [6]; [8] 20% | [6]; at 50.0 µM 22.1%

Cc1cccc(Cc2cccc(Cl)c2)c1O
active: [1]; [8] 95% | [1]; at 50.0 µM 99.3% | [2]; [8] 98% | [2]; at 50.0 µM 99.8% | [3]; [8] 89% | [3]; at 50.0 µM 99.6% | [4]; [8] 90% | [4]; at 50.0 µM 99% | [5]; [8] 94% | [5]; at 50.0 µM 99.1% | [6]; [8] 96% | [6]; at 50.0 µM 98.9%
inactive: [1]; [7] -1% | [2]; [7] -1% | [3]; [7] 3% | [4]; [7] -4% | [5]; [7] -9% | [6]; [7] 8%

CCCCN(CCCC)S(=O)(=O)c1ccccc1
inactive: [1]; [7] 3% | [1]; [8] 27% | [1]; at 50.0 µM 44.7% | [2]; [7] -4% | [2]; [8] 3% | [2]; at 50.0 µM 32.4% | [3]; [7] 1% | [3]; [8] 52% | [3]; at 50.0 µM 7.85% | [4]; [7] -1% | [4]; [8] -9% | [4]; at 50.0 µM -11.4% | [5]; [7] 3% | [5]; [8] 14% | [5]; at 50.0 µM 65.5% | [6]; [7] 2% | [6]; [8] 17%
active: [6]; at 50.0 µM 79%

C=CCNC(=S)N/N=C/c1nccc(-c2ccccc2)c1C
active: [1]; [8] 96% | [1]; at 50.0 µM 73.3% | [2]; [8] 97% | [2]; at 50.0 µM 81.6% | [3]; [8] 96% | [3]; at 50.0 µM 82% | [4]; [8] 94% | [4]; at 50.0 µM 84.7% | [5]; [8] 95% | [5]; at 50.0 µM 84.5% | [6]; [8] 93% | [6]; at 50.0 µM 78.5%
inactive: [1]; [7] 37% | [2]; [7] 29% | [3]; [7] 46% | [4]; [7] 38% | [5]; [7] 54% | [6]; [7] 24%

CCOC(=O)C(=N\Nc1c(C)cccc1C)/C(C)=N\NC(N)=S
inactive: [1]; [7] -17% | [1]; [8] 15% | [1]; at 50.0 µM 64.7% | [2]; [7] -7% | [2]; [8] 25% | [2]; at 50.0 µM 32.6% | [3]; [7] 7% | [3]; [8] 45% | [3]; at 50.0 µM 58.2% | [4]; [7] -13% | [4]; [8] -9% | [4]; at 50.0 µM 54.8% | [5]; [7] -3% | [5]; [8] 4% | [5]; at 50.0 µM 51.5% | [6]; [7] 11% | [6]; [8] 42% | [6]; at 50.0 µM 69.2%

C[C@@H]1CN(CC2COc3ccccc3O2)[C@@H](C)CN1CC1COc2ccccc2O1 (some centres not stated)
active: [1]; [8] 80% | [1]; at 50.0 µM 86.8% | [2]; [7] 74% | [2]; [8] 86% | [2]; at 50.0 µM 84.3% | [3]; [7] 84% | [3]; [8] 98% | [3]; at 50.0 µM 97.4% | [4]; at 50.0 µM 92.8% | [5]; [8] 77% | [5]; at 50.0 µM 84.7% | [6]; [7] 82% | [6]; [8] 94% | [6]; at 50.0 µM 94.5%
inactive: [1]; [7] 63% | [4]; [7] 52% | [4]; [8] 65% | [5]; [7] 52%

O=c1c(Cl)cc2nc3ccccc3sc-2c1Cl
inactive: [1]; [7] 21% | [2]; [7] 42% | [2]; at 50.0 µM 6.5% | [3]; [7] 33% | [4]; [7] 1% | [4]; [8] 54% | [4]; at 50.0 µM -0.05% | [5]; [7] 38% | [6]; [7] 55%
active: [1]; [8] 72% | [1]; at 50.0 µM 84% | [2]; [8] 84% | [3]; [8] 79% | [3]; at 50.0 µM 83.8% | [5]; [8] 85% | [5]; at 50.0 µM 80.5% | [6]; [8] 87% | [6]; at 50.0 µM 83%

CC(/C=C/c1cccc(C)c1)=N\NC(N)=S
inactive: [1]; [7] 14% | [1]; [8] 41% | [1]; at 50.0 µM 30.4% | [2]; [7] 12% | [2]; [8] 38% | [2]; at 50.0 µM 53.4% | [3]; [7] 16% | [3]; [8] 34% | [4]; [7] 1% | [4]; [8] 11% | [4]; at 50.0 µM 38.6% | [5]; [7] 20% | [5]; [8] 26% | [6]; [7] 23% | [6]; [8] 38%
active: [3]; at 50.0 µM 86.2% | [5]; at 50.0 µM 81.1% | [6]; at 50.0 µM 80.5%
